A selection: hits, their analogues and other compounds. The true share with any hit is near 1.1%.
NR2F2 inh: blocks human COUP-TFII nuclear receptor; 0.7% of 370,000 active; HEK293T NGFI-A luciferase reporter, luminescence; P24468; inhibition, % at 8.6 µM;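 active = inhibition above a per-plate cutoff, mean inhibition of test wells between control levels plus 3 SD, cut at about 38% in these data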;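 also: cells cotransfected with COUP-TFII expression vector driving the NGFI-A reporter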
NCOA1 inh: inhibitors of human steroid receptor coactivator 1 (SRC1); 0.12% of 360,000 active; HEK293 GAL4-SRC1 luciferase reporter, luminescence; inhibition, % at 3.6 µM;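 active = inhibition above the campaign mean plus 3 SD, with each screening campaign given its own cutoff, cut at about 60% in these data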
Target sequence (Q15788 whole entry, looked up, the tested form may be a part): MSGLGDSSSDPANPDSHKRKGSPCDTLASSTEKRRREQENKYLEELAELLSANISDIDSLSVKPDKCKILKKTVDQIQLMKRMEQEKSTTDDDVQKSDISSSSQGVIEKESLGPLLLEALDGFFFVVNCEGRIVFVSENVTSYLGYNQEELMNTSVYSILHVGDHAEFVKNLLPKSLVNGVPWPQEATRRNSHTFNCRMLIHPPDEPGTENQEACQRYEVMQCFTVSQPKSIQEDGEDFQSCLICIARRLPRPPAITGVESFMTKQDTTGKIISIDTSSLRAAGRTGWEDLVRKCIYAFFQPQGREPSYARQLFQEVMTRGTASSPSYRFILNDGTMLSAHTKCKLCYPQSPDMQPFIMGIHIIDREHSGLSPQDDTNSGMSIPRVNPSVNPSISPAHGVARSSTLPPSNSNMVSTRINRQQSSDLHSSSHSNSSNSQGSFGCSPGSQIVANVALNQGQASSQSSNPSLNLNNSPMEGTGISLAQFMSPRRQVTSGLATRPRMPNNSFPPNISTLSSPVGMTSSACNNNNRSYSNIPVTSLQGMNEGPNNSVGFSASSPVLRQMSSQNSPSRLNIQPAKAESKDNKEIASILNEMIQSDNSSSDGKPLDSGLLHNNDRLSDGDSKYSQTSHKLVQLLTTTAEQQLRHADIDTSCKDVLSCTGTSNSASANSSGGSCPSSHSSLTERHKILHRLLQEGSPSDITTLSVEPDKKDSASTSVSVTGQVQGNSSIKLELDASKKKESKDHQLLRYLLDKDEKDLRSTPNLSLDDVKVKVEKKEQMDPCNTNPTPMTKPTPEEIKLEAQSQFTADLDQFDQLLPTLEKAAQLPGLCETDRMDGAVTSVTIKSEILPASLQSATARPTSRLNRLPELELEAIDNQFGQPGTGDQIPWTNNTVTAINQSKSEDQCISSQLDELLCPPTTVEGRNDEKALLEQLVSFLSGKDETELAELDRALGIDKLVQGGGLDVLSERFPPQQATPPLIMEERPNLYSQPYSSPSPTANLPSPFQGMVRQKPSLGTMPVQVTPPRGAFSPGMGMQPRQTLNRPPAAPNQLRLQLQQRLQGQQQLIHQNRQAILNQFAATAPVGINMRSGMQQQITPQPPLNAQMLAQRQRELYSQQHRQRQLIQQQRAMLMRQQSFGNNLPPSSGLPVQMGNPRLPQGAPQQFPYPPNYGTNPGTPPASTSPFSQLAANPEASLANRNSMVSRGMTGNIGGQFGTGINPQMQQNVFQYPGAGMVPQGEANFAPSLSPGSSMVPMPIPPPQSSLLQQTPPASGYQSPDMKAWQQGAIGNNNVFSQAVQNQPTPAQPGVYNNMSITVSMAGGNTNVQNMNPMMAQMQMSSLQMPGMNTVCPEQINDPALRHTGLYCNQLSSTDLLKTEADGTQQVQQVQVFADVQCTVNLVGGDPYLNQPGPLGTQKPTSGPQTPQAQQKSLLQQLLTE
GalR3 antag: antagonists of human GalR3. inhibition, % at 3 µM. HEK293 GalR3-CNG cAMP membrane potential fluorescence; galR3 body fused to GalR1 C-terminus. 0.44% of 360,000 active;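 active = inhibition above the screen-wide average plus 3 SD, cut at about 13% in these data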;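 also: forskolin and galanin both at EC90 stimulate the cells; cAMP rise reported by CNG channel membrane potential dye signal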
SRC3 inh: inhibits human SRC3 coactivator. inhibition, % at 3.6 µM. 0.17% of 360,000 active. AID 588352. HEK293 GAL4-SRC3 luciferase reporter, luminescence;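 active = inhibition above a per-campaign cutoff, the mean of all compounds plus 3 SD, cut at about 60% in these data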;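 also: higher means less SRC3-driven luciferase light from the GAL4 reporter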
SRC2 inh: inhibits human steroid receptor coactivator 2; Q15596; HEK293 GAL4-SRC2 luciferase reporter, luminescence; inhibition, % at 9 µM; 0.17% of 370,000 active; AID 651957;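 active = inhibition above the mean inhibition of all tested compounds plus 3 SD, set per campaign, cut at about 52% in these data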
LRH-1 inv ag: suppresses constitutive activity of human LRH-1; inhibition, % at 3.6 µM; AID 602396; O00482; HEK293T StAR-luciferase reporter, LRH-1 transfected, 24 h; 0.13% of 360,000 active;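 active = inhibition above the mean inhibition of all tested compounds plus 3 SD, cut at about 73% in these data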
GalR3 antag conf: confirmation of human galanin receptor 3 antagonists | shares compounds with GalR3 antag | HEK293 GalR3 CNG cAMP biosensor, membrane potential fluorescence; galR3 fused to GalR1 carboxy tail; challenged with forskolin and galanin at EC90 | inhibition, % at 3 µM | 59% of 1,600 active | AID 652245;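 active = inhibition above the primary screen's cutoff, the mean inhibition of all screened compounds plus 3 SD, cut at about 13% in these data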
HEK-CNG parental: counter-screen for GalR3 antagonists: nonspecific agonists in parental HEK-CNG cells; HEK293-CNG parental cells, cAMP membrane potential fluorescence; normalised: DMSO wells 0%, forskolin wells 100%; 10% of 1,600 active; shares compounds with GalR3 antag; activation, % at 3 µM; in the data active = activation above about 1.3%
VP16 Luc counter: inhibits VP16 reporter, flagging COUP-TFII antagonist hits | shares compounds with NR2F2 inh | HEK293 Gal4-VP16 luciferase reporter, luminescence | inhibition, % at 8.5 µM | 25% of 2,500 active; in the data active = inhibition above about 13%
COUP-TFII conf: confirmation of human COUP-TFII (NR2F2) inhibitors. 45% of 2,500 active. inhibition, % at 8.5 µM. shares compounds with NR2F2 inh. HEK293 NGFI-A luciferase reporter, luminescence;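 active = mean inhibition over three repeats above a set limit taken from the earlier primary screen, cut at about 38% in these data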
A number is an active result.

Results for CCCCCCC/C=C(\C)[C@@H](O)[C@@H](C)C(=O)N1CCC[C@@H]1C(=O)O ?
NR2F2 inh: inactive

What do the screens show for `O=C(COc1ccc2ccccc2c1Br)Nc1ccncc1`?
NR2F2 inh: 51; NCOA1 inh: inactive; GalR3 antag: 61; SRC3 inh: inactive; SRC2 inh: inactive; LRH-1 inv ag: inactive; GalR3 antag conf: 60; HEK-CNG parental: inactive; VP16 Luc counter: inactive; COUP-TFII conf: inactive

Results for Cc1c(C)c2cc(Cl)c(OCC(=O)Nc3ccccn3)cc2oc1=O ?
NR2F2 inh: inactive; NCOA1 inh: inactive; GalR3 antag: inactive; SRC3 inh: inactive; SRC2 inh: inactive; LRH-1 inv ag: inactive

Results for CCOC(=O)[C@@]12CCC3=C1N(CCC3)C(=O)[C@H](CC(=O)N1CCSCC1)C2 ?
NR2F2 inh: inactive; SRC2 inh: inactive

How did COc1ccccc1NS(=O)(=O)c1ccc(C)c(C(=O)NC2CCN(Cc3ccccc3)CC2)c1 do in these assays?
NR2F2 inh: 47; NCOA1 inh: inactive; GalR3 antag: 33; SRC3 inh: inactive; SRC2 inh: inactive; LRH-1 inv ag: inactive; GalR3 antag conf: 81; HEK-CNG parental: inactive; VP16 Luc counter: inactive; COUP-TFII conf: inactive

How did COC(=O)CN1CCN(C(=O)c2nocc2C)CC1 do in these assays?
NR2F2 inh: inactive; SRC2 inh: inactive

Results for NC(=O)c1ccc(N2CCN(S(=O)(=O)c3ccccc3)CC2)c([N+](=O)[O-])c1 ?
NR2F2 inh: 54; NCOA1 inh: inactive; GalR3 antag: 32; SRC3 inh: inactive; SRC2 inh: inactive; LRH-1 inv ag: inactive; GalR3 antag conf: 116; HEK-CNG parental: inactive; VP16 Luc counter: inactive; COUP-TFII conf: 43

How did CCOc1ccc(-n2c(-c3ccccc3)c[n+]3c2CCCCC3)cc1 do in these assays?
NR2F2 inh: 67; NCOA1 inh: inactive; GalR3 antag: 51; SRC3 inh: inactive; SRC2 inh: inactive; LRH-1 inv ag: inactive; GalR3 antag conf: 78; HEK-CNG parental: inactive; VP16 Luc counter: inactive; COUP-TFII conf: 49

Results for NC(=O)c1ccc(NC(=O)c2ccc(CN3CCOCC3)cc2)cc1 ?
NR2F2 inh: inactive; NCOA1 inh: inactive; GalR3 antag: inactive; SRC3 inh: inactive; SRC2 inh: inactive; LRH-1 inv ag: inactive

Results for OCCC1CN(Cc2cnc(-c3ccc(Cl)cc3)nc2)CCN1C1CCCCC1 (stereo not drawn) ?
NR2F2 inh: 37; NCOA1 inh: inactive; GalR3 antag: 83; SRC3 inh: inactive; SRC2 inh: inactive; LRH-1 inv ag: inactive; GalR3 antag conf: 13; HEK-CNG parental: inactive; VP16 Luc counter: inactive; COUP-TFII conf: inactive

Results for COc1ccc(CCNC(=O)CSc2ccc(-c3ccco3)nn2)cc1 ?
NR2F2 inh: inactive; NCOA1 inh: inactive; GalR3 antag: 13; SRC3 inh: inactive; SRC2 inh: inactive; LRH-1 inv ag: inactive; GalR3 antag conf: inactive; HEK-CNG parental: inactive

What do the screens show for `COc1ccc(S[C@]2(C(=O)N(C)C)CC(=O)N(c3ccccc3)[C@@H]2c2ccc(OC)cc2)cc1`?
NR2F2 inh: inactive; SRC2 inh: inactive

Results for COc1ccc(-c2ocnc2C(=O)NCc2nn(-c3ccccc3)nc2C)cc1 ?
NR2F2 inh: 60; NCOA1 inh: inactive; GalR3 antag: 19; SRC3 inh: inactive; SRC2 inh: inactive; LRH-1 inv ag: inactive; GalR3 antag conf: 84; HEK-CNG parental: inactive; VP16 Luc counter: inactive; COUP-TFII conf: 41

Results for O=C(NCc1ccccc1)[C@@H]1CCCN1C(=O)[C@H]1CCCN1C(=O)c1cc(F)cc(F)c1 ?
NR2F2 inh: inactive; GalR3 antag: inactive; SRC2 inh: inactive

What do the screens show for `COc1cc(/C=N/NC(=O)c2ccncc2)ccc1OC(C)=O`?
NR2F2 inh: inactive; NCOA1 inh: inactive; GalR3 antag: inactive; SRC3 inh: inactive; SRC2 inh: inactive; LRH-1 inv ag: inactive

What do the screens show for `Cc1onc(-c2ccccc2Cl)c1C(=O)Nc1cccc2cccnc12`?
NR2F2 inh: 43; NCOA1 inh: inactive; GalR3 antag: inactive; SRC3 inh: inactive; SRC2 inh: inactive; LRH-1 inv ag: inactive; VP16 Luc counter: inactive; COUP-TFII conf: inactive

Results for COc1cc(C)c(Br)cc1S(=O)(=O)NCc1ccncc1 ?
NR2F2 inh: 57; NCOA1 inh: inactive; GalR3 antag: 39; SRC3 inh: inactive; SRC2 inh: inactive; LRH-1 inv ag: inactive; GalR3 antag conf: 58; HEK-CNG parental: inactive; VP16 Luc counter: inactive; COUP-TFII conf: inactive

Results for CCOc1ccc(-c2cc(C(=O)Nc3ccc(C)c(NS(C)(=O)=O)c3)[nH]n2)c(C)c1 ?
NR2F2 inh: 62; NCOA1 inh: inactive; GalR3 antag: 14; SRC3 inh: inactive; SRC2 inh: inactive; LRH-1 inv ag: inactive; GalR3 antag conf: 99; HEK-CNG parental: inactive; VP16 Luc counter: inactive; COUP-TFII conf: inactive

Results for CCC(=O)c1ccc(OCC(O)Cn2c(C)nc3ccccc32)cc1 (stereo not drawn) ?
NR2F2 inh: 59; NCOA1 inh: inactive; GalR3 antag: 56; SRC3 inh: inactive; SRC2 inh: inactive; LRH-1 inv ag: inactive; GalR3 antag conf: inactive; HEK-CNG parental: inactive; VP16 Luc counter: inactive; COUP-TFII conf: inactive

Results for Clc1ccc(CN2CCN(N=Cc3c4ccccc4cc4ccccc34)CC2)cc1 ?
NR2F2 inh: inactive; SRC2 inh: inactive

Results for COc1ccc(-c2coc3c(C(=O)NCc4ccc(OC)c(OC)c4)cccc23)c(C)c1 ?
NR2F2 inh: 78.6; NCOA1 inh: inactive; GalR3 antag: 88.6; SRC3 inh: inactive; SRC2 inh: inactive; LRH-1 inv ag: inactive; GalR3 antag conf: 103.6; HEK-CNG parental: inactive; VP16 Luc counter: inactive; COUP-TFII conf: 69.2

High-throughput results: PubChem, The Scripps Research Institute Molecular Screening Center
